# Laboratory results: PubChem BioAssay (NCI)
# Compounds without any hit were thinned out: in the full panel of roughly 83,000, 20% have a hit.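 Results are percent growth after 48 hours of single-concentration exposure. 100 means growth as in untreated cells, lower positive values show inhibition; negative values down to -100 show cell death.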 A number with no mark means an inactive call. Calls of active or inactive are those of the source. How the source made its calls: active means growth percent below 10; inactive means the rest.
# Legend:
# Assay in all cases: NCI-60 one-dose screen, 48 h (100 = growth as untreated, 0 = no growth, -100 = all killed)
# Conditions in all cases: 10 µM unless noted
# [1] = test system: NCI-H23 lung
# [2] = test system: NCI-H226 lung
# [3] = test system: NCI-H322M lung
# [4] = test system: NCI-H460 lung
# [5] = test system: HOP-92 NSCLC
# [6] = test system: NCI-H522 lung
# [7] = test system: A549/ATCC NSCLC
# [8] = test system: 786-0 renal
# [9] = test system: COLO 205 colon
# [10] = test system: DU-145 prostate
# [11] = test system: K-562 leukemia
# [12] = test system: MALME-3M melanoma
# [13] = test system: MDA-MB-231 breast
# [14] = test system: RXF 393 renal
# [15] = test system: SF-268 CNS
# [16] = test system: SF-295 CNS
# [17] = test system: SF-539 CNS
# [18] = test system: UACC-257 melanoma
# [19] = test system: M14 melanoma
# [20] = test system: HOP-62 NSCLC
Compound,growth [1],growth [2],growth [3],growth [4],growth [5],growth [6],growth [7],growth [8],growth [9],growth [10],growth [11],growth [12],growth [13],growth [14],growth [15],growth [16],growth [17],growth [18],growth [19],growth [20] [%]
CCOC(=O)c1nn(C2CCCCO2)c2ccc(NC(=O)CN3CCOCC3)cc12 (stereo not drawn),99.7%,106%,95.7%,101%,108%,106%,106%,98.3%,118%,107%,90.4%,104%,102%,122%,97.5%,101%,98.1%,98.8%,102%,
Brc1ccc(-c2nnc3c4[nH]ccc4ncn23)cc1,88.3%,96.7%,91%,90.1%,69.6%,80.9%,91.8%,94%,109%,101%,79.9%,101%,44.4%,107%,92.4%,96.1%,102%,109%,102%,
CCOC(=O)c1cc(C(=O)c2ccc(OC)c(OC)c2)n2ccc(-c3ccccn3)cc12,78%,49.9%,58.7%,17.9%,41.6%,-3.85% (active),47.5%,101%,65.5%,65.1%,107%,49.6%,58.1%,63.9%,25.3%,69.1%,29.6%,76.3%,101%,
CC[C@@](C)(NC(=O)[C@H](C)NC(=O)CCNC(=O)C(C)(C)NC(=O)[C@H](C)NC(=O)[C@@H]1CCCN1C(=O)[C@@](C)(CC)NC(=O)[C@H](Cc1ccccc1)NC(=O)C1CCCN1C(=O)C(C)(C)NC(=O)C1CCCN1C(=O)C(C)(C)NC(C)=O)C(=O)NCCC(=O)N[C@@H](CC(C)C)C(=O)NC(C)(C)C(=O)NCCC(=O)N[C@@H](CC(C)C)C(=O)NC(C)(C)C(=O)NC(C)(C)C(=O)N[C@@H](CC(C)C)C(=O)NCCC(=O)NCO (stereo partly drawn),-89.5% (active),-97% (active),-87.9% (active),-78.1% (active),-94.7% (active),-84.2% (active),-81.3% (active),-94.6% (active),-87.9% (active),-100% (active),-60.9% (active),-84.9% (active),-88.5% (active),-97.5% (active),-96.8% (active),-98.6% (active),-90% (active),-95.2% (active),-88.6% (active),
C#CC(OC(=O)N(C)C)(c1ccccc1)c1ccc(F)cc1 (stereo not drawn),98.7%,89.7%,128%,96.7%,92.9%,83.2%,,120%,158%,105%,120%,142%,101%,87.7%,91.1%,115%,107%,87.8%,129%,
O=[N+]([O-])c1cc([N+](=O)[O-])c(NN=C(c2ccc(O)cc2)c2ccc(O)cc2)cc1Cl,-72.9% (active),-28% (active),9.47% (active),-6.95% (active),-69.6% (active),-55.1% (active),-71.2% (active),-89% (active),25.6%,-77.9% (active),101%,-51.6% (active),-70.4% (active),-76.5% (active),-91.8% (active),104%,-51.9% (active),-79.9% (active),-86.8% (active),
Cc1nn(-c2ccccc2)c(N2CCOCC2)c1-c1nc2ccc([N+](=O)[O-])cc2[nH]1,107%,111%,93.2%,99.5%,117%,80.5%,94%,107%,124%,98.4%,88.4%,105%,109%,113%,89.7%,99.8%,109%,106%,108%,
C[n+]1c2ccccc2nc2c(N)cc(N)cc21,,37.2%,71.2%,86.6%,84.2%,52.2%,82%,62.2%,49.8%,93.5%,36.4%,3.51% (active),87.3%,112%,24.8%,89.5%,48.6%,92.8%,,56.6
O=c1[nH]c2cc(Cl)c(Cl)cc2n2cc3ncccc3c12,90.6%,89.2%,97.9%,,87.3%,43.8%,,92.2%,90.4%,100%,65.5%,128%,89.4%,112%,95.1%,58.5%,112%,97.8%,101%,
CC(C)(C)c1cc(C(=O)Nc2cc3ccccc3cc2C(=O)NCCN)cc(C(C)(C)C)c1,-52.4% (active),-51.9% (active),-78.3% (active),-70.4% (active),-70.3% (active),-47.3% (active),-60.7% (active),-92% (active),-80.9% (active),-96.9% (active),-76.9% (active),-38.1% (active),-79.9% (active),-90.4% (active),-80.7% (active),-85.5% (active),-68.8% (active),-36.1% (active),-81.2% (active),
ClC1=C(Cl)C(Cl)=C(Cl)C1=Cc1ccccc1,-58.6% (active),-73% (active),-13.2% (active),-52.6% (active),-49.1% (active),-51.1% (active),-0.255% (active),-90.3% (active),-55.6% (active),-76.4% (active),1.01% (active),-53.7% (active),-21% (active),-91.4% (active),-44.9% (active),-30.1% (active),-43.6% (active),-66.7% (active),-93.1% (active),
Cc1cnc([C@]23CC[C@@H](C)[C@H](C)[C@H]2C2=CC[C@@H]4[C@@]5(C)Cc6c([nH]c7ccccc67)C(C)(C)[C@@H]5CC[C@@]4(C)[C@]2(C)CC3)o1,27.8% [100 µM],59.2% [100 µM],37% [100 µM],16.7% [100 µM],30.5% [100 µM],79.5% [100 µM],28.8% [100 µM],27% [100 µM],43% [100 µM],69.9% [100 µM],38.3% [100 µM],59.1% [100 µM],38.3% [100 µM],101% [100 µM],36.1% [100 µM],31.7% [100 µM],6.53% [100 µM] (active),61.5% [100 µM],28.4% [100 µM],
Nc1cc(C(=O)O)[nH]c(=S)n1,95.2%,95.2%,98.1%,105%,67.7%,96.7%,98.5%,100%,112%,106%,115%,89.8%,100%,96.9%,98.6%,101%,104%,93.3%,93.7%,
